For orientation: inhibition means the drop in the measured response relative to a control, in per cent.

Values without a mark were called inactive. Calls of active or inactive are those of the source. Cut-off read from the data, not from the text of the source, unless noted: active = inhibition above about 33%; inactive = the rest.

A short description of test [1]: StAR promoter reporter inhibitors, counter-screen for LRH-1 inverse agonist project, cell-based, luminescence, high throughput (AID 651611; in the data active = inhibition above about 28%). As to conditions: StAR promoter luciferase reporter counterscreen, at 3.6 µM, hits give high values.
The target in test [2] is Nuclear receptor subfamily 5 group A member 2 (Homo sapiens) (UniProt O00482). The test is described as follows: NR5A2 activity suppression in reporter cells – cell-based, luminescence, confirmation (AID 651613; in the data active = inhibition above about 42%;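 note: HEK293T cells co-transfected with LRH-1 and StAR promoter luciferase reporter; 0% = vehicle wells and 100% = parental cells lacking receptor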). As to conditions: cell-based LRH-1 luciferase reporter, inverse agonism; at 3.6 µM; hits give high values. (In general: Reporter assays use an easily measured gene product as a stand-in for the process of interest.)

The target in test [3] is Steroidogenic factor 1 (Homo sapiens) (UniProt Q13285). Description: inverse agonism at SF1 nuclear receptor – cell-based, luminescence, high throughput, counter-screen for LRH-1 inverse agonist project (AID 651614; in the data active = inhibition above about 44%;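 note: cells cotransfected with StAR promoter reporter and SF1 expression vector; 0% = vehicle on cells with receptor and 100% = vehicle on cells lacking receptor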). As to conditions: cell-based SF1 luciferase reporter, at 3.6 µM, hits give high values. A general note: Counterscreens check selectivity or assay interference.

The nature of test [4]: compounds suppressing VP16-driven luciferase signal – cell-based, luminescence, high throughput, counter-screen for LRH-1 inverse agonist project (AID 651615). As to conditions: Gal4-VP16 luciferase reporter cells, at 3.6 µM, hits give high values.

Nuclear receptor subfamily 5 group A member 2 (Homo sapiens), sequence (O00482 whole entry, looked up): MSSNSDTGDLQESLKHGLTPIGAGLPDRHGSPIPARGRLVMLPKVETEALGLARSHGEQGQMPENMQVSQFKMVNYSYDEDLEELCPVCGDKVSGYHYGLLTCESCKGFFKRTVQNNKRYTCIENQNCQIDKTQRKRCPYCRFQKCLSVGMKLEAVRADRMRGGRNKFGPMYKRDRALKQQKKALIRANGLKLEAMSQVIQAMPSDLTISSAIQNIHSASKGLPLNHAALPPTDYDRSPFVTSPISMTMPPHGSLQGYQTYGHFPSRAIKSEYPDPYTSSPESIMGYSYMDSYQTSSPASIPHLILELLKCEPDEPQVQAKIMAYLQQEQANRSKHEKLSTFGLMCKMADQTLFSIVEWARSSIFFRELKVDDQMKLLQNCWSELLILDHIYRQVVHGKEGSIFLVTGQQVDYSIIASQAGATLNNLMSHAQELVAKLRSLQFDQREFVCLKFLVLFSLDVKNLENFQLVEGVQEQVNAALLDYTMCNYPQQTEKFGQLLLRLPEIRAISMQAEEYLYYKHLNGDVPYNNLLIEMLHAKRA
Steroidogenic factor 1 (Homo sapiens), sequence (Q13285 whole entry, looked up): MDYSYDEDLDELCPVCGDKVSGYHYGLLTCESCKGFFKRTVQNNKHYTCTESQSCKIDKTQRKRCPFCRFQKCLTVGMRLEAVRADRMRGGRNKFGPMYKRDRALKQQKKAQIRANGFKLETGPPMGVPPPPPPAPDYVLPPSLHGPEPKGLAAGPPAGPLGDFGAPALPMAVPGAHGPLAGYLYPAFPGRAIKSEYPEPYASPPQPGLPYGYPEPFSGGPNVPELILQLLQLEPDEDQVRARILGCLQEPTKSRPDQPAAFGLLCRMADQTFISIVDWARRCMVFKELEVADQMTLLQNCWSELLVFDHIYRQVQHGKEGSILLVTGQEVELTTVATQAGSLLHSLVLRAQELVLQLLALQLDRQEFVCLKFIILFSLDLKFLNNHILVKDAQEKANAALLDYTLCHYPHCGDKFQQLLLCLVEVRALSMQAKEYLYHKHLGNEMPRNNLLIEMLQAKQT

As for `CC(C(=O)N1CCCc2c1c(=O)oc1ccc(O)cc21)N1CCc2ccccc2C1` (stereo unspecified), the inhibition in test [1] is 3.35%; in test [2], 48.5% (active); in test [3], 32.4%; in test [4], -3.51%.
With `COc1ccc(NC(=O)CSc2sc3c(O)cc(=O)[nH]c3c2C#N)c(OC)c1`, the inhibition in test [1] was 1.46%; in test [2], 48.8% (active); in test [3], 47.3% (active); in test [4], 2.48%.
The like results for `O=C(Nc1ccccc1C(=O)Nc1nccs1)c1ccccc1` were, in that order, 15.4%, 52.8% (active), 47.8% (active) and 2.34%.
The like results for `COc1ccccc1OCc1nnc(SCC(=O)Nc2ccc(N3CCOCC3)cc2)n1C` were, in that order, -2.38%, 17.9%, 29.6% and -11.3%.
For `CCCCc1c(O)nc(SCC(=O)Nc2ccc(OC)cc2)n(-c2ccc(C)c(C)c2)c1=O` the same measures were 24%, 60% (active), 51% (active) and -5.8%.
Consider `Cc1ccccc1N=C1NC(=O)/C(=C/c2cccnc2)S1`, for which the inhibition in test [1] is 13.1%; in test [2], 39.8%; in test [3], 40.2%; in test [4], 8.55%.
As to `C[C@@H]1CN([C@@H](C)CO)S(=O)(=O)c2ccc(-c3ccc(C#N)cc3)cc2O[C@@H]1CN(C)Cc1ccccn1`, the inhibition in test [1] was 24.5%; in test [2], 51.8% (active); in test [3], 48% (active); in test [4], -14.3%.
Take `CC(=O)c1ccc(NC(=S)Nc2cccc3cnccc23)cc1`: the inhibition was 3.88% in test [1], 5.22% in test [2], 4.69% in test [3] and 7.24% in test [4].
With `CCN(CC)CC(=O)Nc1ccc(-c2nc3cc(NC(=O)CN(CC)CC)ccc3o2)cc1`, the inhibition is -9.81% in test [1], 42.5% (active) in test [2], 39.6% in test [3] and -0.95% in test [4].
For `COc1cccc(-c2nc(NCC3CCCO3)c3ccccc3n2)c1O` (stereo unspecified), the inhibition in test [1] was 31.9% (active); in test [2], 64.7% (active); in test [3] it was 59.1% (active); in test [4], -15.4%.
On to `CS(=O)(=O)N1CCN(c2ccccc2NC(=O)c2ccc([N+](=O)[O-])o2)CC1`, for which the inhibition in test [1] was 11.6%; in test [2], 57.4% (active); in test [3], 55.3% (active); in test [4], -20.1%.
With `CC(C)n1c(SCC(=O)Nc2ccc(N3CCOCC3)cc2)nnc1-c1ccco1`, the inhibition is 4.53% in test [1], 55.5% (active) in test [2], 45.7% (active) in test [3] and -2.66% in test [4].
As to `CC[n+]1ccc(/C=C/c2ccc(N(C)C)cc2)c2ccccc21`, the inhibition in test [1] is 77.7% (active); in test [2] it was 110% (active); in test [3], 94.1% (active); in test [4] it was 91.1% (active).
On to `CS(=O)(=O)N1CCCC(c2nc(-c3ccc(S(=O)(=O)NCc4ccccc4)cc3)no2)C1` (stereo unspecified), for which the inhibition in test [1] is -1.45%; in test [2] it was 54.5% (active); in test [3] it was 52.7% (active); in test [4], 37.8% (active).
Turning to `O=Cc1ccc2c(c1)CCN2Cc1ccccc1`, the inhibition in test [1] is 4.56%; in test [2], 56.6% (active); in test [3] it was 55.7% (active); in test [4], -34.1%.
For `COCc1cc(C)n(CC(=O)Nc2ccc(N3CCOCC3)c(Cl)c2)c(=O)c1C#N`, the inhibition in test [1] is -4.28%; in test [2], 40.5%; in test [3], 40.9%; in test [4] it was 6.57%.
For `c1ccc(-n2nnnc2-c2cccc3ccccc23)cc1`, the inhibition in test [1] was 42% (active); in test [2] it was 52.5% (active); in test [3], 62.6% (active); in test [4], 23%.
For the molecule `Cc1ccccc1Nc1nc(-c2cccnc2)nc2ccccc12`, the inhibition is 2.04% in test [1], 41.5% (active) in test [2], 33.2% in test [3] and -10.5% in test [4].
For `COc1ccc(S(=O)(=O)Nc2ccc3c(c2)n(C)c(=O)n3C)cc1F` the same measures were 19.6%, 46.2% (active), 52.1% (active) and 7.89%.
Take `O=C(Nc1ccc(N2CCOCC2)c(Cl)c1)c1ccc([N+](=O)[O-])o1`: the inhibition in test [1] was -80.2%; in test [2], 9.33%; in test [3] it was 35.9%; in test [4], -84.8%.
In the case of `Clc1ccc(COc2cccc(CNCc3ccncc3)c2)cc1`, the inhibition in test [1] is 2.94%; in test [2] it was 62.4% (active); in test [3] it was 57.7% (active); in test [4] it was 26%.
As for `COC(=O)c1cc2c(-c3ccccc3)cc3ccccn3c-2c1C(=O)OC`, the inhibition was 11.5% in test [1], 62.3% (active) in test [2], 54.5% (active) in test [3] and 0.7% in test [4].
For `Cc1nn(C)c(C)c1CN(Cc1nc(CCC(C)C)no1)C(C)C` the same measures were 20.7%, 59.6% (active), 54.2% (active) and 52.8% (active).
For `CS(=O)(=O)N1Cc2cc(C(=O)NCC3CC3)nc(-c3cccc(-c4cccnc4)c3)c2[C@@H]1CCO`, the inhibition in test [1] was 8.47%; in test [2] it was 49.4% (active); in test [3], 47.5% (active); in test [4], -12.3%.
For `O=C(CSC1=NC2(CCCCCC2)N=C1c1ccccc1)Nc1ccc2c(c1)OCCO2`, the inhibition in test [1] is 8.01%; in test [2], 60.2% (active); in test [3], 62.2% (active); in test [4], 12.7%.
In the case of `C/C(CC1CC(C)(C)OC1=O)=N/Nc1nc(-c2ccccc2)cs1` (stereo unspecified), the inhibition is -5.65% in test [1], 47.3% (active) in test [2], 54.3% (active) in test [3] and -29.5% in test [4].
For `Cc1cc([N+](=O)[O-])ccc1NCc1ccc2ccccc2c1` the same measures were 1.75%, 43.1% (active), 38.8% and 2.64%.
Turning to `CCOc1ccc(OCCC(=O)OCC(=O)Nc2ccc3c(c2)OCCO3)cc1`, the inhibition is -6.27% in test [1], 41.5% (active) in test [2], 37.1% in test [3] and -6.23% in test [4].
With `O=C(c1ccc([N+](=O)[O-])o1)N1CCc2ccccc21`, the inhibition in test [1] is -6.72%; in test [2], 51.8% (active); in test [3], 59% (active); in test [4], -36.3%.
On to `Cc1c(C(=O)Nc2ccc(Cc3ccncc3)cc2)cccc1[N+](=O)[O-]`, for which the inhibition in test [1] is -10.9%; in test [2], 56.2% (active); in test [3] it was 49.9% (active); in test [4], 19.6%.
Turning to `CC(=O)Oc1ccc(N(C(C)=O)S(=O)(=O)c2ccccc2)c2ccccc12`, the inhibition in test [1] was 13%; in test [2] it was 31.6%; in test [3], 34.9%; in test [4], -3.17%.
Regarding `N#Cc1cc([N+](=O)[O-])ccc1NC(=O)COC(=O)C1CCC(=O)N1` (stereo unspecified), the inhibition is 15.6% in test [1], 53.7% (active) in test [2], 48.9% (active) in test [3] and -3.83% in test [4].
In the case of `CC1CC(=Cc2ccc(N)cc2)C(=O)O1` (stereo unspecified), the inhibition in test [1] was -13.5%; in test [2], 41.8% (active); in test [3], 47.7% (active); in test [4], -23.5%.
For `Cc1ccc(N2CC(C(=O)Nc3nc4ccc(S(C)(=O)=O)cc4s3)CC2=O)cc1C` (stereo unspecified) the same measures were 11.2%, 44.6% (active), 34.7% and -2.05%.
The like results for `CCc1cc(=O)oc2c(C)c(OCC(=O)NCCN3CCOCC3)ccc12` were, in that order, -3.34%, 48.5% (active), 30.7% and -8.24%.
The like results for `O=C(c1cc(-c2ccco2)nc2ccccc12)N(Cc1nnc(-c2ccc(Cl)cc2)o1)C1CC1` were, in that order, -6.37%, -5.73%, 2.98% and -2.77%.
With `O=C(CSc1nc2[nH]ncc2c(=O)n1-c1ccccc1)c1ccc2c(c1)OCCO2`, the inhibition in test [1] was 0.39%; in test [2], 38.2%; in test [3], 32.6%; in test [4], -16.1%.
For `CC(NC(=O)c1ccc([N+](=O)[O-])o1)C1CC2CCC1C2` (stereo unspecified) the same measures were 3.5%, 49.1% (active), 44.2% (active) and 10.8%.
The like results for `C=CC[n+]1c(/C=C2\C=Cc3cc(C)ccc3N2CC)ccc2ccccc21` were, in that order, 80.6% (active), 110% (active), 95.5% (active) and 95.8% (active).
With `COc1cc(-c2cc(NC=O)c3ncc(-c4ccc(C(C)=O)cc4)n3c2)ccc1O`, the inhibition in test [1] was 56.8% (active); in test [2], 64.4% (active); in test [3], 60.6% (active); in test [4], -49.1%.
On to `O=C(CSc1nc2ccccc2c(=O)n1-c1ccc(Cl)c(Cl)c1)Nc1ccc2c(c1)CCC2`, for which the inhibition in test [1] is -1.82%; in test [2], 49.9% (active); in test [3] it was 37.8%; in test [4] it was -40.9%.
For the molecule `c1ccc2c(c1)CC1(CCCC1)n1nnnc1-2`, the inhibition in test [1] is 5.24%; in test [2], 52.2% (active); in test [3], 42.5%; in test [4], -5.69%.
Consider `C/C(=N\NC(N)=S)c1ccncc1`, for which the inhibition in test [1] is 6.9%; in test [2], 54.2% (active); in test [3], 49% (active); in test [4] it was 3.01%.
Regarding `O=C(CCl)NCCCN(C(=O)C(Cl)Cl)c1ccc([N+](=O)[O-])cc1`, the inhibition was 16.7% in test [1], 59.2% (active) in test [2], 53.5% (active) in test [3] and -8.07% in test [4].

Source of the values: PubChem BioAssay.
